Shiga toxin inh: A qHTS for Small Molecule Inhibitors of Shiga Toxin. Vero cells, Shiga toxin protein synthesis inhibition reporter. inhibition, % at 38.7 µM. 290,000 compounds, 9.2% hits; in the data active = inhibition mostly above about 28%, no sharp cut-off; inactive = mostly below about 43%
Pf growth 48h: Primary qHTS for delayed death inhibitors of the malarial parasite plastid, 48 hour incubation; Potency, µM (top dose mostly 28.7 µM), actives largely listed as inhibitors; AID 504832, 2011; 310,000 compounds, 5.9% hits; P. falciparum luciferase growth in erythrocytes, 48 h; active = well fitted inhibition curve with a large enough effect; inconclusive = small, poorly fitted or top-dose-only effect, or another doubt; inactive = no such curve, though single readings can be large or run the other way
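Firefly luciferase activity from engineered P. falciparum reports growth; inhibitors lower the luminescent signal. Cultures contained 2% hematocrit erythrocytes at 0.1% final parasitemia.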
Pf growth 96h: Primary qHTS for delayed death inhibitors of the malarial parasite plastid, 96 hour incubation; P. falciparum luciferase reporter growth, 96 h; Potency, µM (titrated, usually from 28.7 µM), usual class: inhibitors; 320,000 compounds, 6.9% hits; active = well fitted inhibition curve with a large enough effect; inconclusive = small, poorly fitted or top-dose-only effect, or another doubt; inactive = no such curve, though single readings can be large or run the other way
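P. falciparum expressing integrated firefly luciferase, in erythrocytes at 2% hematocrit, 0.05% parasitemia, incubated with compounds 96 h at 37 C, 5% CO2. Growth inhibition read as loss of luminescence; two-generation exposure targets delayed-death apicoplast inhibitors.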
NS1 function inh: qHTS Assay for Inhibitors of Influenza NS1 Protein Function. AID 2326, 2010. 270,000 compounds, 0.4% hits. Potency, µM (top dose mostly 46.1 µM); also: actives are rising curves; nearly all actives have a fitted effect of over 50% in size
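Growth recovery, yeast-based: influenza A NS1 expressed in S. cerevisiae causes slow growth, and suppressors are detected by OD600. The parent strain without NS1 is used as positive control.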
CHX counter: Cycloheximide Counterscreen for Small Molecule Inhibitors of Shiga Toxin | 300,000 compounds, 12% hits | cell reporter, cycloheximide protein synthesis inhibition counterscreen | max response, %; in the data active = max response mostly above about 13%, no sharp cut-off; inactive = mostly below about 14%; also: read at 38.3 µM for the half of the compounds with a filed dose
SARS PLpro yeast: qHTS of Yeast-based Assay for SARS-CoV PLP; S. cerevisiae expressing SARS-CoV PLpro, growth rescue; Potency, µM (highest dose often 32.9 µM), hits mostly activators; 330,000 compounds, 0.19% hits; AID 485353, 2010; also: nearly all actives have a fitted effect of over 55% in size
Numbers stand for hits; . = inactive; ? = inconclusive; / = not tested or not shown; [ ] = another dose, or the depositor's remark. Sampled rows, rich in hits. Any-hit rate of the full collection: about 21%. Unless noted, calls follow the shape of the full dose curve.

SMILES	Shiga toxin inh	Pf growth 48h	Pf growth 96h	NS1 function inh	CHX counter	SARS PLpro yeast
COc1ccccc1N1CCN(/N=C(\C)c2ccc(O)cc2)CC1	43	.	.	.	28	.
Cc1ccc(NC(=S)N2CCN(S(=O)(=O)c3c(F)cccc3F)CC2)cc1C	.	.	.	.	.	.
COc1ccc(-c2cc(C(F)(F)F)nc(SCC(=O)Nc3sc4c(c3C#N)CCC4)n2)cc1	.	4.1µM	1.7µM	.	.	.
COc1ccccc1OCC(=O)Nc1ccccn1	.	.	.	.	27	.
COc1ccc(CCNC(=S)NCCc2ccc(OC)c(OC)c2)cc1OC	.	6.6µM	13µM	.	.	.
O=[N+]([O-])c1cccc(-c2ccc(SCc3cccnc3)nn2)c1	.	.	.	/	44.1	.
CCCC(=O)Nc1cccc(C(=O)Nc2nccs2)c1	.	.	/	.	.	.
c1ccc(Cc2nnc(-c3ccccc3)o2)cc1	.	.	.	?	.	.
CCOC(=O)C1CCCN(C(=O)Cn2ncc3c([nH]c4ccccc43)c2=O)C1 (stereo not given)	.	?	.	.	.	.
BrC(=C\c1ccccc1)/C=N/N1CCN(Cc2ccccc2)CC1	.	.	.	.	21.9	.
O=C(NN=C1CCCC1)c1ccccc1O	58.3	.	?	.	18.0	.
CC(=O)NC1=NN(C(C)=O)C(c2ccc(C)cc2)S1 (stereo not given)	.	.	?	.	.	.
CCC(=O)N1CCN(c2ccccc2NC(=O)Cc2ccc(Cl)cc2)CC1	.	.	.	.	.	.
CCOC(=O)c1cnc2c(ccc3ccccc32)c1NCCN(C)C	.	.	.	.	.	.
CC1CCCC(C)N1C(=O)COC(=O)c1cc(S(=O)(=O)N2CCOCC2)ccc1Cl (stereo not given)	/	.	.	/	/	.
Cc1noc(C)c1CC(=O)N1CCCC(C(=O)c2ccc(C(C)(C)C)cc2)C1 (stereo not given)	.	?	?	.	.	.
Cc1ccc(Nc2nc(N)c([N+](=O)[O-])c(NCCO)n2)cc1	.	?	?	.	13	.
Cc1cccc(Nc2nnc(-c3ccc(C(=O)N4C[C@H]5C[C@H](C4)c4cccc(=O)n4C5)cc3)c3ccccc23)c1	.	?	3.7µM	.	.	.
O=C(NC1CCCC1)c1ccc([N+](=O)[O-])s1	.	.	10.4µM	/	.	.
COc1ccc(S(=O)(=O)N2CCCCC2)cc1NC(=O)c1ccc([N+](=O)[O-])o1	44	?	6.6µM	/	23	.
COc1ccccc1N1CCN(/N=C/c2ccc(C(=O)O)cc2)CC1	154	.	?	.	48	.
O=C(N/N=C/c1cccc([N+](=O)[O-])c1)c1ccc2c(c1)OCCO2	61.8	.	.	.	42.5	.
COc1ccc(CCC(=O)OCC(=O)c2cccc(OC)c2)cc1	.	.	.	/	.	.
CCCOC(=O)Nc1nnc(CCC)s1	.	.	/	.	.	?
CSc1ccc(CNC(=O)C2Cc3cc(S(=O)(=O)N4CCCCC4)ccc3N2C(C)=O)cc1 (stereo not given)	.	.	15µM	.	.	/
SMILES	Shiga toxin inh	Pf growth 48h	Pf growth 96h	NS1 function inh	CHX counter	SARS PLpro yeast
CCCNC(=O)N1CCC(c2nc3ccccc3s2)CC1	.	.[0.00184 µM]	?	.	.	.
Cc1ccc(-c2cc(C(F)F)n3ncc(C(=O)N4CCN5CCCC5C4)c3n2)cc1 (stereo not given)	.	11.7µM	/	.	.	.
CN(C(=O)CN1CCN(c2ccccc2F)CC1)C1CCCc2ccccc21 (stereo not given)	.	.	.	.	.	.
CN(C(=O)CSc1nc2ccccc2c(=O)n1C)C1CCS(=O)(=O)C1 (stereo not given)	/	/	/	/	/	.
CCOC(=O)C1CCN(S(=O)(=O)c2ccc3[nH]c4c(c3c2)CCCC4)CC1	.	.	10µM	.	.	.
COc1cccc(COCCN2CCN(S(=O)(=O)c3ccccc3)CCC2=O)c1	.	/	/	/	.	/
COc1ccccc1NC(=O)Nc1nc(CC(=O)N2CCN(c3ccc(F)cc3)CC2)cs1	/	9.28µM	?	/	/	.
COc1ccc(NC(=S)N(CCc2ccc(OC)c(OC)c2)Cc2ccccn2)cc1	.	?	11.7µM	/	.	.
O=C(N/N=C\c1ccc(F)cc1)c1ccc(F)cc1	75.3	.	.	/	46.9	.
C(=N\N1CCN(c2ccccn2)CC1)/c1ccccn1	37	.	.	.	49	.
O=C(NCc1ccco1)C1CCN(C(=O)c2cc3sccc3n2Cc2ccc(F)cc2)CC1	.	1.85µM	.	?	.	.
Cc1ccc(OCc2cc(C(=O)N3CCCC(O)C3)no2)cn1 (stereo not given)	23	.	?	.	20	?
Oc1cccnc1CN1CCCCC1	/	/	/	.	/	/
Cc1ccc(NC(=S)NNC(=O)c2nnn(-c3ccccc3)c2C)cc1	59	.	.	.	37	.
COc1ccc(Br)cc1/C=N/NC(=O)c1cccnc1	.	.	.	.	.	.
Cc1nnc(CN(C)C(=O)c2cc(COc3ccc(F)cc3Cl)on2)o1	93	.	.	.	38	.
O=C(Cn1cc(C(F)(F)F)cc(Cl)c1=O)Nc1cccc(S(=O)(=O)N2CCCCC2)c1	/	?	.	/	/	.
COc1ccccc1NC(=S)Nc1ccc2cn[nH]c2c1	47	.	.	/	16	.
CCCNC(=O)CCn1cc(-c2ccc(OC)cc2)nc1-c1ccncc1	.	.	.	.	.	.
CCc1cccc(CC)c1NC(=O)COC(=O)c1ccc(F)c(S(=O)(=O)N(CC)CC)c1	.	.	.	.	.	.
O=C(COc1ccc(Br)cc1)N(Cc1ccccc1)c1ccccn1	53	?	?	.	.	.
CN(C)c1ccc(-c2nnn(CC(=O)NCc3ccc4c(c3)OCO4)n2)cc1	.	.	?	/	28	.
CN1C(=O)C2(OCC(CO)([N+](=O)[O-])CO2)c2ccccc21 (stereo not given)	50.5	.	.	?	14.2	.
COc1ccc(CNC(=O)c2cc3ccccc3o2)cc1OC	/	.	13µM	.	.	.
C/C(=C\C(=O)c1ccccc1)Nc1ccc(O)cc1	174	.	/	.	89	.
Cc1oc(-c2cccc3ccccc23)nc1CN1CCC[C@H]1CO	.	?	.	.	.	.
Cc1cc(NC(=O)CSc2nc(CC(C)(C)C)nc3c2c(=O)n(C)c(=O)n3C)no1	.	.	.	.	.	.
CS(=O)(=O)n1nc(-c2ccc(Cl)cc2)nc1SCc1ccccc1	73.1	/	.	.	39.2	.

High-throughput results deposited in PubChem by National Center for Advancing Translational Sciences (NCATS).
